Screen size: about 69,000 compounds; about 10 (0.01%) showed an effect of 50% or more. Many of the other results were omitted from the sample, so strong results are more common in it than they were.
What follows are compounds tested against ClpP1P2 (Mycobacterium tuberculosis (strain ATCC 25618 / H37Rv)) (UniProt P9WPC5+P9WPC3) (assay: in vitro assay to detect presence of AMC directly proportional to the activity of ClpP1P2. GHDDI collaboration.). Settings: 50 µM.
Format: functional
Parameters: scale not given: direction of the effect not stated beside the values

Row | SMILES | Percent Effect [%]
1 | COCCN1CC[C@H]2CN(Cc3ccc(C)s3)C[C@@H]2C1=O | -2.27
2 | COc1cc2c(cc1-c1nc3c(cnn3C(C)C)[nH]1)OCO2 | 56.2
3 | Cc1nc(CN2C(=O)CC[C@@H]3[C@H]2CCN3C(=O)c2ccccn2)cs1 | 2.69
4 | COc1ccc(-c2ncccc2C(=O)N2C[C@H]3CC[C@@H]2C3)cn1 | -2.59
5 | CCSCCNC(=O)c1ccc(S(=O)(=O)N2C[C@@H]3C[C@H]2CN3)cc1 | 9.91
6 | Cc1cc(CN2C[C@@H]3CCCO[C@@H]3[C@H](Nc3ccccn3)C2)no1 | -4.49
7 | CCS(=O)(=O)N1CC[C@@H]2[C@H](COCC3CC3)CN(C)C(=O)[C@@H]2CC1 | -4.29
8 | Cc1ccnn1CCC(=O)N1CCCC[C@]2(C)NC(=O)CCC[C@H]12 | 2.82
9 | O=C1[C@H]2CN(CC3CCOCC3)C[C@H]2CN1Cc1cccc(F)c1 | 7.64
10 | O=C(NC[C@]12COC[C@H]1CN(Cc1nccs1)C2)c1cscn1 | 2.68
11 | Cn1cc(N2CC[C@@H]3CN(Cc4ccncc4)C[C@H]3C2=O)cn1 | 6.53
12 | c1cncc(COCC2CC[C@H]3[C@H]2OCCN3Cc2ccoc2)c1 (stereo not given in full) | 3.35
13 | COc1ccc(N2CCN(C(=O)[C@H]3[C@@H]4CNC[C@@H]43)CC2(C)C)cc1 | -7.82
14 | CCC(=O)N1C[C@@H]2CCN(c3cnccn3)C[C@@H]2C1 | 27.9
15 | O=C(C[C@H]1[C@H]2CN(Cc3ccc(F)cc3)C[C@@H]12)N1CCCC1 | -10.3
16 | Cc1cc(CN2CCCC2)cc(Oc2ccc3c(c2)CC(CN)O3)c1 (stereo not given) | -31.6
17 | O=C(Nc1ccccc1-c1ccccc1)N1C[C@@H]2CNC[C@]2(C(=O)O)C1 | 4.15
18 | CN(C)C(=O)N1CC[C@H]2[C@H]1CCN2c1nncs1 | -2.44
19 | Cc1ccc(CN2C[C@@H]3CCN(Cc4cccnc4)C(=O)[C@H]3C2)s1 | 13.6
20 | COc1ncccc1CN1C[C@@H]2COC[C@]2(COCC2CC2)C1 | -9.86
21 | O=C(Nc1cnccn1)[C@@H]1CCO[C@@H]2CCN(Cc3ccsc3)C[C@@H]21 | -0.52
22 | O=C(NC[C@H]1C[C@@H]2CCN1C[C@@H]2CN1CCCCC1)c1ccco1 | -12.3
23 | CN1CCN(C(=O)C[C@@H]2COC[C@H]3CN(c4ccncn4)C[C@@H]23)CC1 | -11.8

Row | SMILES | Percent Effect [%]
24 | CCNC(=O)N1C[C@@H]2OCC(=O)N(CC3CCCCC3)[C@@H]2C1 | 5.8
25 | c1cnc(NC[C@@H]2CCC[C@@H]3CN(Cc4cccnc4)C[C@@H]32)nc1 | 9.72
26 | COc1ccc(CN2CCCC2)cc1Oc1ccc2c(c1)CC(CN)O2 (stereo not given) | -30
27 | CN1C[C@@H](F)[C@@H](OCc2nc3ccc(C#N)cc3[nH]2)C1 | -10.4
28 | O=C1C[C@@H]2[C@H](CCN2Cc2ccco2)N1c1ccsc1 | -3.07
29 | CN(C)CCN1CCO[C@H]2CN(Cc3ccccn3)C[C@H]21 | 1.87
30 | CC(CN1CC[C@@H]2CCCC[C@@H]2C1)n1cnc2ccccc21 (stereo not given in full) | -9.76
31 | Fc1cccnc1O[C@H]1CN(Cc2ccoc2)[C@@H]2CCCO[C@H]12 | 5.17
32 | COc1cc2c(cc1-c1nc3c(cnn3C(C)C3CC3)[nH]1)OCO2 (stereo not given) | 21.1
33 | Cn1ccnc1CN1CCO[C@H]2C(CNC(=O)c3ccco3)CC[C@@H]21 (stereo not given in full) | 0.912
34 | O=C1NC(c2ccccc2)=N[C@@]12CC[C@@H]1CN(Cc3ccco3)C[C@@H]12 | -1.45
35 | CN(C)C(=O)[C@H]1CC[C@@H]2[C@@H](CCN2Cc2ccccn2)O1 | -3.56
36 | Cc1cc2cc(C(=O)N3CCN(CCO)[C@@H]4CS(=O)(=O)C[C@@H]43)ccc2o1 | -4.08
37 | CC(C)NC(=O)[C@H]1C[C@@H]2[C@@H](C1)OCCN2Cc1nccs1 | -14.4
38 | Cc1nn(C)c(C)c1S(=O)(=O)N1CC[C@H]2O[C@@H](C)C[C@H]2C1 | 9.45
39 | O=C(c1ncccn1)N1C[C@@H]2CC[C@H](Oc3cccc(F)c3)[C@@H]2C1 | -9.72
40 | Cc1nc(-c2ccc(CC(=O)N3CCN(C(=O)C4CC4)CC3)cc2)cs1 | 7.62
41 | Cc1cccc(COC[C@@]23CCC[C@@H]2CN(S(=O)(=O)N(C)C)C3)n1 | -4.08
42 | Cc1noc([C@@]23CCO[C@@H]2CCN(C(=O)CN(C)C)C3)n1 | -12.4
43 | O=S(=O)(NC[C@]12COC[C@H]1CN(c1ncc(F)cn1)C2)C1CC1 | -0.384
44 | CCN1CCO[C@@H]2CN(S(=O)(=O)c3cccs3)CC[C@@H]2C1 | 1.3
45 | CC1=N[C@@]2(CC[C@@H]3CN(CC4CC4)C[C@@H]32)C(=O)N1CC1CC1 | -5.13

From ChEMBL document CHEMBL3988442, “University of Dundee, Small-Polar-MMV Screening Library” (2021)
